Compound activity: PubChem, several laboratories
Rows were chosen to be rich in hits. Some 4.8% of all compounds tested hit in one or more screens of this group.
Hsp70 activator: Hsp70 transcriptional activation, primary screen | activation, % at 10 µM | HeLa Hsp70 promoter luciferase reporter, luminescence; scaled: vehicle 0, proteasome-inhibitor control 100% | actives 0.04% (n = 200,000);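 active = activation above the mean across all tested compounds plus 3 SD, cutoff set per campaign, cut at about 5.5% in these data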
APP 5'UTR act: activates APP 5'UTR luciferase reporter; SH-SY5Y APP 5'UTR luciferase reporter, luminescence; zero percent = DMSO vehicle wells; actives 1% (n = 190,000); activation, % at 2 µM;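 active = activation above a set limit, based on mean plus 3 SD of controls, cut at about 140% in these data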
APP 5UTR inh: APP translation inhibition. inhibition, % at 2 µM. SH-SY5Y APP 5'UTR-luciferase reporter, luminescence. AID 1285. actives 0.82% (n = 190,000);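 active = inhibition above a set limit, derived from the sample mean plus 3 SD, cut at about 45% in these data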
Wee1 degr inh: human Wee1 degradation inhibition, primary screen | P30291 | HeLa Luc-Wee1K328M stability, luciferase luminescence; 100% = proteasome inhibitor MG132 effect | reporter increase, % at 5 µM | actives 1.2% (n = 220,000) | AID 1321;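 active = activation above the mean of all tested compounds plus 3 SD, set per screening run, cut at about 8.8% in these data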;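 also: cells exposed to compound for 20 h before luminescence read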
Target sequence (P30291 whole entry K328M): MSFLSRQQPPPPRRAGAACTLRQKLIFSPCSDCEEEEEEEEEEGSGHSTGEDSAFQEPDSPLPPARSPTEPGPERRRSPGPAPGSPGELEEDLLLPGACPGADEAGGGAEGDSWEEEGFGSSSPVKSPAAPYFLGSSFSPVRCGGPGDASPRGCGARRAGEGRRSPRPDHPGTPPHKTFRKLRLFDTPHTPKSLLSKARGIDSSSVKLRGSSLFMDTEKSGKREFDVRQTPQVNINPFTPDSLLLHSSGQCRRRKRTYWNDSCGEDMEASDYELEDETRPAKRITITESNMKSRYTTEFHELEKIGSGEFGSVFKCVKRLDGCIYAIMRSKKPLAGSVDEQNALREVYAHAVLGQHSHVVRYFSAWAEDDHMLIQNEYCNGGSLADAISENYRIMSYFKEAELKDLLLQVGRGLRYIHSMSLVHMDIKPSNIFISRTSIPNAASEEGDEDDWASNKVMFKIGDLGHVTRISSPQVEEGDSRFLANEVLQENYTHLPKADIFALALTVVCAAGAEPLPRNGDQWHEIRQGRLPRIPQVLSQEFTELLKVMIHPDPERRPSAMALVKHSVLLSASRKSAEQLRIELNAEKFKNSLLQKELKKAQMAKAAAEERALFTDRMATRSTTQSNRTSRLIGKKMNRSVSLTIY
STAT1 act: STAT1 signaling activation. NIH 3T3 STAT1-luciferase reporter, IFN-gamma, luminescence; 100% = IFN-gamma alone, no compound. actives 2.6% (n = 200,000). activation (% of control), % at 5.5 µM. AID 932;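 active = activation above the screen-wide mean activation plus 3 SD, cut at about 130% in these data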
NF-kB neuron act: compounds increasing NF-kB expression in human neuronal cells; NF-kB reporter expression; stronger effect = higher value; actives 1.6% (n = 190,000); fold change at 12.5 µM; in the data active = fold change above about 3.3
Large screens that a line does not name were inactive.

Cn1cc([N+](=O)[O-])c(C(=O)Nc2ccc(-c3nc4ccccc4[nH]3)cc2)n1	NF-kB neuron act 9.53
COc1cc(C(=O)O/N=C(\N)c2ccccn2)cc(OC)c1OC	none (no result: Hsp70 activator, APP 5'UTR act, APP 5UTR inh, STAT1 act, NF-kB neuron act)
COc1cccc(-c2cc(C(=O)Nc3cc(C)n(Cc4ccc(Cl)cc4)n3)no2)c1	none
Cc1ccc(Cn2c(SCC(=O)NCC3CCCO3)nc3ccsc3c2=O)cc1 (centres undefined)	none
CCCC(=O)Nc1nnc(SCC(=O)Nc2ccc3c(c2)OCCO3)s1	none
COc1ccc(COc2ccsc2C(=O)Nc2ccc(Cl)cc2)cc1	none
CCNC(=S)N/N=C/c1cc(C)n(-c2ccc(Cl)cc2)c1C	STAT1 act 144
CCOc1ccc2nc(NC(=O)COC)sc2c1	APP 5'UTR act 139.7, STAT1 act 138.4, NF-kB neuron act 4.91
CC(Oc1ccc(F)cc1)C(=O)Nc1ccc2ccccc2c1 (centres undefined)	none (no result: APP 5'UTR act, APP 5UTR inh)
O=C(Nc1cccc(S(=O)(=O)NCc2ccco2)c1)c1cc(-c2ccc(F)cc2)nc2ccccc12	Wee1 degr inh 9.2
CC(=O)Nc1nnc(-c2ccc(Cl)s2)o1	none
Nc1nc(NCc2c(F)cccc2Cl)nn1-c1ccccc1	none
CCCn1c(/C=N/Nc2nc3ccccc3[nH]2)nc2ccccc21	APP 5UTR inh 74
Cn1c(O)c(N=NC(=S)Nc2ccccc2F)c2cc(S(=O)(=O)N3CCOCC3)ccc21	APP 5UTR inh 46
c1ccc2nc(-c3nc4ccccc4o3)ccc2c1	none
Cc1ccc(OC(=O)COc2ccccc2)c(-n2nc3ccccc3n2)c1	NF-kB neuron act 4.78
CC(C)c1ccc(NC(=O)c2cc(Br)ccc2Br)cc1	none
Cc1csc(SCC(=O)Nc2ccc3c(c2)OCCO3)n1	STAT1 act 132.2
CC(/C=C/c1ccc(N(C)C)cc1)=N/N=C1/NC(=O)CC(C(=O)Nc2ccc(Cl)cc2)S1 (centres undefined)	none
O=C(Nc1cccc([N+](=O)[O-])c1)c1ccc2c(c1)OCCO2	STAT1 act 139.1
Cc1c(C(=O)N/N=C/c2ccccc2)[nH]c2ccc(Cl)cc12	APP 5UTR inh 52.5
CCOC(=O)/C(=N/Nc1ccccc1)Sc1nnnn1-c1ccc(C)cc1	none
Cc1ccccc1/C(N)=N/OC(=O)/C=C/c1ccccc1	NF-kB neuron act 3.9
CN1OC2C(=O)N(c3ccccc3)C(=O)C2C1c1ccc(F)cc1 (centres undefined)	Wee1 degr inh 17
Cc1cc2nc(-c3ccc(SCC(=O)Nc4ccc(S(=O)(=O)NC5CC5)cc4)nc3)[nH]c2cc1C	STAT1 act 147, NF-kB neuron act 5.9
O=C(c1cc(COc2c(F)cccc2F)on1)N1CCC(c2ccccc2F)C1 (centres undefined)	STAT1 act 131.9
COc1ccc(-n2cc(C(=O)c3ccccc3O)cn2)cc1	APP 5'UTR act 236, NF-kB neuron act 3.9
Cc1cc(C)nc(N/N=C/c2cccc(Cl)c2)n1	none
CC1CC(C)(C)Nc2ccc(N=O)cc21 (centres undefined)	APP 5UTR inh 65
O=C(Nc1ccc2c(c1)OCO2)c1cncc(Br)c1	Wee1 degr inh 20.9
O=C(NC(=S)Nc1ccc2c(c1)OCO2)c1ccccc1	APP 5'UTR act 170.0, STAT1 act 145.6, NF-kB neuron act 7.28
Cc1ccc(CNS(=O)(=O)c2cccc3nsnc23)cc1	none
Cc1ccc(N=C2NC(=O)/C(=C\c3ccsc3)S2)c(C)c1	NF-kB neuron act 4.42
O=C(Nc1ccc(-c2cn3ccccc3n2)cc1)c1cccs1	APP 5'UTR act 136.3, STAT1 act 134.0
CCOC(=O)C1(Cc2cccc(OC)c2)CCN(Cc2cccc(OCC)c2O)CC1	none
Cc1cc(C(=O)CSc2cccc[n+]2[O-])c(C)n1-c1ccccc1	APP 5'UTR act 148.9, NF-kB neuron act 3.81
O=C(COc1ccccc1F)N1CCN(S(=O)(=O)/C=C/c2ccccc2)CC1	none
N/C(=N\N=C\c1ccc(O)c(O)c1)c1nonc1N	none (no result: Hsp70 activator, APP 5'UTR act, APP 5UTR inh, STAT1 act, NF-kB neuron act)
Cc1nn(-c2ccccc2)c(C)c1/C=N/NC(=O)c1cc(C(C)(C)C)[nH]n1	none
C(=N\Nc1nc(-c2ccccc2)cs1)/c1ccco1	APP 5'UTR act 156.2, STAT1 act 146.9, NF-kB neuron act 5.24
Cc1ccc(-c2nn(-c3ccccc3)cc2/C=N/NC(=O)c2ccncc2)o1	APP 5'UTR act 157.7
CC1CCc2c(C(=O)NCc3ccccn3)csc2C1 (centres undefined)	Wee1 degr inh 9.0
CCN(CC)Cc1c(O)ccc2occ(C(=O)c3ccc(OC)cc3)c12	none
COc1ccc(CC(=O)Nc2ccc(-c3cn4ccccc4n3)cc2)cc1	APP 5UTR inh 58.3
COc1ccc(C(=O)c2ccc(N(C)C)cc2)c2ccccc12	APP 5UTR inh 92
Cc1cc(/C=N/NC(N)=S)c(C)n1-c1ccc(Cl)c(Cl)c1	NF-kB neuron act 7.8
O=C1CCCN1c1ncc(S(=O)(=O)c2ccc([N+](=O)[O-])cc2)s1	none
CCCOc1ccc(/C=N/NC(=S)Nc2ccccc2[N+](=O)[O-])c(O)c1	APP 5UTR inh 46.5
O=C(OCCNc1nc(-c2ccccc2)nc2ccccc12)c1ccncc1	none
CC1=NOC(=O)/C1=C\c1ccc(-c2ccccc2Br)o1	none
O=C(Nc1ccc(F)c([N+](=O)[O-])c1)c1ccc2c(c1)OCCO2	none
O=C1/C(=C/Nc2ccc3c(c2)OCO3)CCc2ccccc21	APP 5'UTR act 152.9
O=C(Nc1ccc(Cl)c(Cl)c1)c1csc(-c2ccccc2)n1	none
c1ccc(Nc2scc(-c3ccccc3)[n+]2Cc2ccco2)cc1	STAT1 act 142.6, NF-kB neuron act 3.43
CCOC(=O)N1CCC(NC(=O)CS(=O)(=O)Cc2nc(-c3ccc(C)cc3)oc2C)CC1	none
CCN1CCN(C(=O)/C=C/c2ccccc2[N+](=O)[O-])CC1	none
COc1cccc(-c2noc(-c3ccc(Cl)nc3)n2)c1	STAT1 act 150.8, NF-kB neuron act 4.9
O=C(CCC1CCCN(C(=O)c2ccc3cc[nH]c3c2)C1)N1CCN(c2ccccn2)CC1 (centres undefined)	none
CCOCCN(C(=O)c1ccccc1Cl)c1ccccc1	none (no result: Hsp70 activator, APP 5'UTR act, APP 5UTR inh, STAT1 act, NF-kB neuron act)
Cc1ccc(NC(=O)CN2C(=O)N/C(=C\c3cccnc3)C2=O)cc1	APP 5UTR inh 53.7
COC(=O)c1ccc(COC(=O)c2ccccn2)cc1	STAT1 act 133
O=C(N/N=C1\CCc2ccccc21)c1ccccc1Cl	STAT1 act 131
COC(=O)c1cc2ccsc2n1Cc1cccc(F)c1	none
O=C(N/N=C/c1ccc([N+](=O)[O-])cc1)c1ccc2nc[nH]c2c1	none
COc1cccc(C(=O)/C=C/Nc2cccc(O)c2)c1	APP 5'UTR act 148.1, NF-kB neuron act 12.1
COC(=O)c1ccc(Sc2ccccc2NS(=O)(=O)c2ccc(NC(C)=O)cc2)nc1	none
c1ccc(-c2ccc(-c3nc(-c4cccnc4)no3)cc2)cc1	APP 5'UTR act 135.8, STAT1 act 137.4, NF-kB neuron act 5.32
NNc1nc(-c2ccccc2Cl)nc2sc3c(c12)CCCC3	NF-kB neuron act 3.31
Cc1cc(NC(=O)CSc2nnc(-c3ccccc3)n2C)no1	none
CCCC(=O)NC(c1ccccc1OC)c1ccc2cccnc2c1O (centres undefined)	APP 5UTR inh 75, NF-kB neuron act 4.7
O=C(Nc1ccccc1F)c1ccc([N+](=O)[O-])s1	NF-kB neuron act 3.5
